In all, about 360,000 compounds went through this assay and about 25,000 (6.9%) were called active. About 9% were inconclusive and are not listed. Shown is part of a subset that was picked to be rich in actives. A number with no mark means an inactive call. Calls come from the whole dose curve; as a rule, active = well fitted inhibition curve with a large enough effect; inconclusive = small, poorly fitted or top-dose-only effect; inactive = flat fitted curve, though single readings scatter.
What follows are compounds tested against Luciferin 4-monooxygenase (Photinus pyralis) (UniProt P08659) (assay: qHTS profiling assay for firefly luciferase inhibitor/activator using purifed enzyme and Km concentrations of substrates (counterscreen for miR-21 project)). Settings: purified FLuc, luminescence inhibition; series mostly up to 57.5 µM; activity change, negative = inhibition: at the top concentration.
Sequence of Luciferin 4-monooxygenase (Photinus pyralis) (P08659 whole entry, looked up): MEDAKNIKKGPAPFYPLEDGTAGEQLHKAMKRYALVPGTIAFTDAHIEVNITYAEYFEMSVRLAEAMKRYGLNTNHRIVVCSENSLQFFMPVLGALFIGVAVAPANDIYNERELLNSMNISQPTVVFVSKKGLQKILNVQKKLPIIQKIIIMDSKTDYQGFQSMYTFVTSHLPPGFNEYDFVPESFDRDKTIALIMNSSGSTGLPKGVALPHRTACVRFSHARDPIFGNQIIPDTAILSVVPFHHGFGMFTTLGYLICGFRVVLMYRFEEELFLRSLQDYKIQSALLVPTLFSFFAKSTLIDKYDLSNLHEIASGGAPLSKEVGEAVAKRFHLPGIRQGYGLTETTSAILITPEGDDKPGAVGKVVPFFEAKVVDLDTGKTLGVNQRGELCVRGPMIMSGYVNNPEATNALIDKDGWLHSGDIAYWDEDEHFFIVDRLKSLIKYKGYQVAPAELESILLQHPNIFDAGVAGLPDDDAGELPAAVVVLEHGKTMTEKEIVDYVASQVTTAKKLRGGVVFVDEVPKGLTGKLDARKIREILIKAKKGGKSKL
Outline: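 Biochemical qHTS of compounds, final roughly 60 µM downward over six points, against 10 nM purified firefly luciferase using Km concentrations of substrates (10 uM D-luciferin, 10 uM ATP) in Tris acetate pH 7.5 buffer; luminescence output.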
Note: nearly all actives have a fitted effect of over 55% in size.
Potency is the fitted concentration of half-maximal effect.
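Throughout, for activity change, negative = inhibition: plate controls were vehicle for no effect and reference inhibitor for full effect.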

Q: Which “activity change, negative = inhibition” value does the source give for `CN(CC(=O)Nc1ccc(OC(F)(F)F)cc1)C(=O)C1CCC1` here?
A: -4%

Q: How did the “activity change, negative = inhibition” value turn out when `O=C(Cn1nnc(-c2ccccc2)n1)NC(=O)NC1CCCC1` was run?
A: 3.07%

Q: With `CS(=O)(=O)c1ccc2nc(NC(=O)C3C4C=CC(C4)C3C(=O)O)sc2c1` (stereo not given) as the compound, how does the “activity change, negative = inhibition” value read?
A: -2.44%

Q: `CCOC(=O)c1c(Cc2ccc(Cl)cc2)c[nH]c1C` was tested. Which Potency did it give?
A: 19 µM (active)

Q: With `CCC(=O)Nc1ccc(-c2ccc(N3CCCCC3)nn2)cc1` as the compound, how does the Potency read?
A: 12 µM (active)

Q: Which “activity change, negative = inhibition” value does the source give for `CCc1cccc(-n2nnc(-c3nsc(NC(=O)c4ccc(C)cc4)n3)c2C)c1` here?
A: -2.73%

Q: Which Potency does the source give for `O=C(Nc1ccc2c(c1)CCC2)c1ccc(Br)s1` here?
A: 1.9 µM (active)

Q: With `CC(/C=C/c1ccco1)=N/NC(=O)C1COc2ccccc2O1` (stereo not given) as the compound, how does the “activity change, negative = inhibition” value read?
A: -20.5%

Q: `CNC(=O)c1nnc(Cc2ccc(Cl)cc2)o1` was tested. Which “activity change, negative = inhibition” value did it give?
A: 3.86%

Q: `CCc1ccc(Oc2coc3cc(O)ccc3c2=O)cc1` was tested. Which Potency did it give?
A: 23.9 µM (active)

Q: For `COc1ccc(S(=O)(=O)N2CCN(c3ccc(F)cc3)CC2)cc1-c1noc(C)n1`, which “activity change, negative = inhibition” value is on record?
A: -4.3%

Q: Which “activity change, negative = inhibition” value does the source give for `CCN(CC)c1ccc(NC(=O)CN2C(=O)c3cccnc3Oc3ccc(Cl)cc32)c(C)c1` here?
A: -1.44%

Q: For `Cc1ccc2c(c1)N(C(=O)CCC(=O)N1CCc3ccccc3C1)CCO2`, which “activity change, negative = inhibition” value is on record?
A: -15.1%

Q: For `Cc1cccc(-c2nc(SCC(=O)Nc3cc(C)on3)c3c(=O)n(C)c(=O)n(C)c3n2)c1`, which “activity change, negative = inhibition” value is on record?
A: -3.67%

Q: With `Cc1ccc(NC(=O)COc2ccc(/C=C3/NC(=O)NC3=O)cc2)cc1` as the compound, how does the “activity change, negative = inhibition” value read?
A: -5.63%

Q: For `Cc1cc(NC(=O)c2cnn3cccnc23)n(-c2ccccc2)n1`, which “activity change, negative = inhibition” value is on record?
A: 3.79%

Q: How did the “activity change, negative = inhibition” value turn out when `Cc1ccc(C(=O)Nc2ccn(C)n2)cc1` was run?
A: 10.3%

Q: Which “activity change, negative = inhibition” value does the source give for `CC1=C(C(=O)Nc2ccccc2Cl)C(c2cccs2)n2ncnc2N1` (stereo not given) here?
A: -6.97%

Q: `COc1ccc(NC(=O)CS(=O)(=O)c2ccccc2)cc1` was tested. Which “activity change, negative = inhibition” value did it give?
A: -2.89%

Q: For `COc1ccc(/C=N/N=C2/C(=O)Nc3ccccc32)cc1O`, which Potency is on record?
A: 19 µM (active)

Q: For `Cc1cc2c(=O)n(CC(=O)NCC(=O)Nc3ccc(C(C)C)cc3)cnc2s1`, which “activity change, negative = inhibition” value is on record?
A: 0.706%

Q: With `c1ccc(-n2ncc3c(N4CCCC4)ncnc32)cc1` as the compound, how does the Potency read?
A: 4.26 µM (active)

Q: With `Nn1c(SCC(=O)Nc2nccs2)nnc1-c1ccco1` as the compound, how does the “activity change, negative = inhibition” value read?
A: 1.42%

Q: `COc1ccc(C[C@H](C(=O)O)N2C(=O)c3ccc(C(=O)O)cc3C2=O)cc1` was tested. Which “activity change, negative = inhibition” value did it give?
A: 2.08%

Q: `N#Cc1cccc(NC(=O)C2CCCN(C(=O)c3ccc(Cl)cc3)C2)c1` (stereo not given) was tested. Which “activity change, negative = inhibition” value did it give?
A: -1.14%

Q: How did the “activity change, negative = inhibition” value turn out when `COc1cc(OC)c(C(=O)OCC(=O)N2CC(=O)Nc3ccccc32)cc1OC` was run?
A: 0.484%

Q: `Cc1cccc(-n2ncc(Cl)c(Cl)c2=O)c1` was tested. Which “activity change, negative = inhibition” value did it give?
A: 0.614%

Q: For `O=C(/C=C/c1ccccc1[N+](=O)[O-])OCC(=O)N1CCCC1`, which “activity change, negative = inhibition” value is on record?
A: -2.54%

Q: For `Cc1ccc(-c2nc(SCc3ccc(Br)cc3)n3[nH]c(=O)cc3n2)cc1`, which Potency is on record?
A: inactive

Q: With `COc1cccc(C(=O)OCC(=O)c2[nH]c(C)c(C(C)=O)c2C)c1` as the compound, how does the “activity change, negative = inhibition” value read?
A: 3.9%

Q: How did the “activity change, negative = inhibition” value turn out when `COc1cc(C(=O)Nc2ccc(-n3c(C)nc4ccccc4c3=O)cc2)cc(OC)c1OC` was run?
A: -0.586%

Q: Which “activity change, negative = inhibition” value does the source give for `O=C(COC(=O)c1ccccc1SCC(=O)NC1CCCCC1)NC1CCCCC1` here?
A: 4.43%

Q: With `COc1ccc(S(=O)(=O)N2CCN(CC(=O)NCC3(N4CCOCC4)CCCCC3)CC2)cc1` as the compound, how does the “activity change, negative = inhibition” value read?
A: 7.45%

Q: Which “activity change, negative = inhibition” value does the source give for `Cc1ccccc1NC(=O)CSc1nc2ccc(Nc3nc(N4CCOCC4)nc(N4CCOCC4)n3)cc2s1` here?
A: 0.0802%

Q: With `Cc1ccc(C(=O)Nc2c(C#N)c(C)c(C)n2Cc2ccccc2)cc1` as the compound, how does the “activity change, negative = inhibition” value read?
A: -1.22%

Q: How did the Potency turn out when `Fc1ccc2nc(Nc3nc4c(s3)CCCC4)sc2c1` was run?
A: 3.01 µM (active)

Q: With `Cc1cc(C)cc(NC(=O)C(c2ccccc2)N2CCN(CC(=O)N3CCCC3)CC2)c1` (stereo not given) as the compound, how does the “activity change, negative = inhibition” value read?
A: 3.43%

Q: For `CCc1nc2sc(C(=O)O)c(N)c2c2c1CCCC2`, which “activity change, negative = inhibition” value is on record?
A: -2.9%

Q: `COc1ccc(N2CCN(S(=O)(=O)c3ccc(-c4coc(C)n4)cc3)CC2)cc1` was tested. Which “activity change, negative = inhibition” value did it give?
A: 3.39%

Q: For `CCN(CC)c1ccc(C(=O)Nn2c(C)nc3ccccc3c2=O)cc1`, which “activity change, negative = inhibition” value is on record?
A: -4.86%

Q: Which “activity change, negative = inhibition” value does the source give for `CCOc1ccc(NC(=O)CCC(=O)NNC(=O)NC2CCCCC2)cc1` here?
A: 1.41%

Q: For `COc1ccc(-c2noc(CCCC(=O)NC3CCCC3)n2)cc1OC`, which “activity change, negative = inhibition” value is on record?
A: 1.08%

Q: How did the Potency turn out when `C/C(=C\c1ccco1)C1Nc2cccc3cccc(c23)N1` was run?
A: 10.7 µM (active)

Q: How did the Potency turn out when `COc1ccc(C(=O)NC(=S)NC2CCCCC2)cc1` was run?
A: 15.1 µM (active)

Q: For `COc1cc(/C=C(/NC(=O)c2ccccc2)C(=O)Nc2cccc(O)c2)c([N+](=O)[O-])cc1OC`, which “activity change, negative = inhibition” value is on record?
A: 0.805%

Q: Which “activity change, negative = inhibition” value does the source give for `COC(=O)c1ccc(CSc2nc3ccccc3c(=O)n2-c2cccc(OC)c2)o1` here?
A: 1.87%

Q: Which “activity change, negative = inhibition” value does the source give for `NC(=O)C1CCN(C(=O)/C(=C/c2ccco2)NC(=O)c2ccccc2)CC1` here?
A: -1.25%

Q: `COc1ccc(OC)c(/C=C/C(=O)OCC(=O)Nc2ccc3c(c2)OCCO3)c1` was tested. Which “activity change, negative = inhibition” value did it give?
A: 0.779%

Q: How did the “activity change, negative = inhibition” value turn out when `C/C(N)=C(/C#N)C(=O)COC(=O)CNS(=O)(=O)c1ccc(C)cc1` was run?
A: 2.08%

Q: With `CC1(C(=O)N/N=C/c2cc3c(cc2Br)OCO3)CC1(Br)Br` (stereo not given) as the compound, how does the “activity change, negative = inhibition” value read?
A: -1.53%
